Screens deposited in PubChem by The Scripps Research Institute Molecular Screening Center.
This is a sample that favours compounds with a hit; in the whole collection about 5.7% have one here.
AHR activator: activators of human aryl hydrocarbon receptor; P35869; AHR-responsive luciferase reporter cells, luminescence; activation, % at 5 µM; hit rate 2.5% among 320,000; in the data active means activation above about 47%;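 further: 0% = vehicle wells and 100% = reference agonist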
hcDAF-12 act: activates DAF-12 receptor from parasite H. contortus. activation, % at 6.8 µM. AID 652067. hit rate 1.4% among 370,000. HEK293 hcDAF-12 lit1-tk-luc reporter, luminescence; 0% DMSO, 100% Δ7-dafachronic acid;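 active means activation above the mean of all tested compounds plus 3 SD, cut at about 5.5% in these data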;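 further: 100% = response to 3 µM Δ7-dafachronic acid high control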
ssDAF12 agonist: activators of S. stercoralis DAF-12 nuclear receptor. activation, % at 6.8 µM. hit rate 1% among 370,000. HEK293 ssDAF-12/GRIP1 lit1-tk-luc reporter, luminescence; % of 3 µM dafachronic acid response;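 active means activation above the mean over all tested compounds plus 3 SD, cut at about 0.9% in these data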;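 further: 0% = DMSO-only wells and 100% = 3 µM delta7-dafachronic acid wells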
hgDAF12 agonist: activates the H. glycines DAF-12 receptor ligand-binding domain; HEK293 GAL4-hgDAF12 UAS-luciferase reporter, agonist luminescence; normalized to butyrate control; activation, % at 6.8 µM; hit rate 1.8% among 370,000;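 active means activation above a cutoff set at the mean of all screened compounds plus 3 SD, cut at about 10% in these data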;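 further: 0% = DMSO wells and 100% = sodium butyrate wells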
DAX1 inh-1: inhibitors of DAX1 repression of SF-1 activated StAR promoter; HEK293T StAR-luciferase reporter, SF-1/DAX-1 repression relief; inhibition, % at 6.8 µM; hit rate 1.1% among 370,000; AID 652010;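 active means inhibition above the mean over all tested compounds plus 3 SD, cut at about 3.6% in these data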;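 further: 0% = DAX-1 cells with DMSO and 100% = cells lacking DAX-1 with DMSO; higher inhibition means more luminescence from relief of DAX-1 repression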
DAX1 inh-2: NR0B1 (DAX1) inhibition; P51843; HEK293 Gal4-DAX1 luciferase reporter, luminescence; inhibition, % at 6.75 µM; hit rate 0.99% among 340,000;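 active means inhibition above the mean over all tested compounds plus 3 SD, cut at about 4.2% in these data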;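 further: 0% = DAX1-transfected cells with DMSO and 100% = empty-vector control cells with DMSO; inhibition shows as a rise in luminescence from relieved DAX1 repression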
Target sequence (P51843 207-470 limits assumed): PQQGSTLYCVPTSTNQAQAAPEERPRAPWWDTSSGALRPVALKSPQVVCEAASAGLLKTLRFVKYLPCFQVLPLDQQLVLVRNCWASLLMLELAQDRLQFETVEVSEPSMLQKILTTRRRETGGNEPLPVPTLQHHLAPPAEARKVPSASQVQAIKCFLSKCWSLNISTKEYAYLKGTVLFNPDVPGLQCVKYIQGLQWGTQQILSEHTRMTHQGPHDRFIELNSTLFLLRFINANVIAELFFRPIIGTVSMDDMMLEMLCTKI
DAX1 inh confirm: confirmation of human DAX1 (NR0B1) inhibitors; shares compounds with DAX1 inh-1; HEK293T StAR-promoter luciferase reporter, SF-1/DAX-1 repression; inhibition, % at 6.8 µM; hit rate 87% among 2,400;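 active means inhibition above the average of every tested compound plus 3 SD, cut at about 3.8% in these data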;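 further: 0% = DAX-1 cells with DMSO and 100% = no DAX-1 control cells with DMSO; active compounds raise luminescence by relieving repression of the StAR reporter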
SF1 mutant ctr: nonselective inhibitor or artifact in SF-1 mutant DAX1 counter-screen. shares compounds with DAX1 inh-1. HEK293 StAR-luciferase, SF-1 AF2 mutant, luminescence. inhibition, % at 6.8 µM. hit rate 78% among 2,400. AID 652136;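 active means inhibition above the mean of all tested compounds plus 3 SD, cut at about 3% in these data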;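 further: 0% = DAX-1 transfected cells with DMSO and 100% = cells without DAX-1 with DMSO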
LXRb hcDAF ctr: LXR-beta agonism as hcDAF-12 counter-screen. activation, % at 6.8 µM. 3,400 tested, under 10 active. shares compounds with hcDAF-12 act. HEK293 Gal4-LXR tk-luc reporter, luminescence, 24 h; normalized: DMSO 0%, positive control 100%;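 active means mean percent activation of the reporter above a cutoff set as the average over tested compounds plus their standard deviation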
hcDAF12 ag: hcDAF-12 agonism, confirmation assay; shares compounds with hcDAF-12 act; HEK293 hcDAF-12 lit1-tk-luc reporter, luminescence; % of Δ7-dafachronic acid response; activation, % at 6.8 µM; AID 743032; hit rate 61% among 3,400;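 active means mean activation across triplicate tests above the threshold derived from the earlier primary screen, cut at about 5.5% in these data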;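 further: 0% = DMSO only wells and 100% = 3 µM Δ7-dafachronic acid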
hgDAF12 conf: hgDAF-12 agonism, confirmation assay; shares compounds with hgDAF12 agonist; activation, % at 6.8 µM; hit rate 80% among 3,300; HEK293 GAL4-hgDAF12 luciferase reporter, agonist mode; percent of butyrate response; AID 743050;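 active means mean activation over triplicate wells above the hit cutoff derived from the earlier primary screen, cut at about 11% in these data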;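 further: 0% = DMSO low control and 100% = 2 mM sodium butyrate high control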
LXRb DAF12 ctr: counter-screen for DAF-12 agonists: agonists of human LXR-beta; 3,300 tested, under 10 active; HEK293 Gal4-LXR luciferase reporter, 24 h; shares compounds with hgDAF12 agonist; activation, % at 6.8 µM;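 active means mean activation of the triplicate above a set limit carried over from the primary screen, none filed active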
* hit, by the source's call; · = no result shown.

SMILES	AHR activator	hcDAF-12 act	ssDAF12 agonist	hgDAF12 agonist	DAX1 inh-1	DAX1 inh-2	DAX1 inh confirm	SF1 mutant ctr	hgDAF12 conf	LXRb DAF12 ctr	others
Cc1cc(N(C)C)ccc1N=Nc1ccc2ncccc2c1	41	13*	1.7*	15*	5.2*	5.5*	18*	7.6*	18*	1	LXRb hcDAF ctr=1;hcDAF12 ag=13*
O=C(N=Nc1c(O)[nH]c2ccccc12)Nc1ccccc1	·	2	1.2*	17*	5.5*	5.6*	16*	7.1*	13*	1
Cn1ncc(Cl)c1C(=O)Nc1ccc2c(c1)CCC2	25	6.8*	1.3*	10	5.8*	1	5.3*	2	·	·	LXRb hcDAF ctr=0;hcDAF12 ag=5.7*
O=C(NCc1ccccc1)C(c1ccccc1)n1c(C2CC2)nc2ccccc21 (stereo not given)	·	2	1.9*	20*	6.1*	·	11*	5.2*	16*	1
O=C1NCC2=C1C(c1ccc(Br)cc1)Nc1ccccc1N2 (stereo not given)	6	3	-1	6	1	1	·	·	·	·
CC(/C=N/Nc1nc2ccccc2[nH]1)=C\c1ccccc1	38	8.8*	1.5*	21*	6.9*	2	18*	7.0*	23*	1	LXRb hcDAF ctr=2;hcDAF12 ag=6.6*
CS(=O)(=O)Nc1ccc(C(=O)Nc2ccc3c(c2)OCCO3)cc1	8	·	·	·	·	1	·	·	·	·
COc1cc2c(=O)[nH]c3cc([N+](=O)[O-])ccc3c2cc1[N+](=O)[O-]	·	-3	-1	-2	-6	0	·	·	·	·
Cc1nnc(SCC(=O)NC2CCCCC2)n1N	2	-2	-1	2	0	0	·	·	·	·
O=C(Nc1ccc(N2CCCCC2)cc1)c1ccc(F)cc1	-4	8.3*	1	13*	4.6*	0	12*	6.0*	20*	1	LXRb hcDAF ctr=1;hcDAF12 ag=2
CCN(Cc1ccccc1)C(=O)COC(=O)c1cc(=O)[nH]c2ccccc12	3	1	0	2	-1	0	·	·	·	·
COc1ccc(/C=N/n2c(C)nc3ccccc3c2=O)cc1	-1	-1	0	2	0	0	·	·	·	·
C=CCN=C1NC(CCc2ccccc2)C(C(=O)OC)=C(C)N1C (stereo not given)	·	0	-1	2	2	·	·	·	·	·
COC(=O)COc1ccc(S(=O)(=O)N2CCCCC2)cc1[N+](=O)[O-]	-3	2	-2	-3	0	-1	·	·	·	·
Cn1cccc1C(=O)Nc1ccc(N2CCOCC2)cc1	-2	4	1	18*	8.2*	1	8.3*	4.4*	16*	1
CCOC(=O)c1cccc(C(=O)OCC)n1	-2	-1	-1	-1	0	1	·	·	·	·
Cc1ccc(-c2nc3ccc(Br)cn3c2Cc2ccccc2)cc1	·	3	1	14*	5.4*	·	8.2*	3	16*	1
CC(C)CN=c1cc(-c2ccccc2)oc2ccc(Cl)cc12	7	4	0	9	0	3	·	·	·	·
